Experimental data: the supplement of paper PMC10849652
The full data set covers some 7,900 targets. This sample favours those with a hit. About 0.6% of all pairs of compound and target were hits. Values without a mark were called inactive.

How the values were obtained:
Assay in all cases: log2 fold change, soluble protein after heating vs DMSO (PISA); higher = thermal stabilisation; K562 cells, 10 uM, 30 min; active = over 0.2 and 3.5 SD of the protein, either way, in both replicates (recomputed)
[1] = compound: C#Cc1cccc(Nc2ncnc3cc(OCCOC)c(OCCOC)cc23)c1 [erlotinib]
Procedure, shortened: (§1)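 Aliquots of K562 cells (2×10^6 cells/mL) treated with 10 μM compound for 30 min were heated for 3 min over 48°C-58°C. After pooling and extraction in PBS with 0.5% NP-40 at 4°C, soluble protein from a 21,000xg, 90 min spin was quantified by TMTpro 16plex LC-MS/MS with channel sums equalised. Thermal stability is expressed against control samples, from duplicates, as a log2 fold change.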

[2] = compound: C/C(=N\NC(=O)C1=CC(=CC=C1)S(=O)(=O)N2CCOCC2)/C3=C(C=CC(=C3)Cl)O
Procedure, shortened: as §1

[3] = compound: C1=CC(=C(C=C1Cl)C2=NC3=NC=CN=C3C(=N2)NC4=CC=NC=C4)F
Procedure, shortened: as §1

[4] = compound: C1=CC(=CC=C1C2=NC3=C(N2)C=C(C=C3)C(=O)N)OC4=CC=C(C=C4)Cl
Procedure, shortened: as §1

[5] = compound: C1=CC2=C(C=CC(=C2)/C=C\3/C(=O)NC(=NCC4=CC=CS4)S3)N=C1
Procedure, shortened: as §1

[6] = compound: C1=CC2=NC=CN=C2C=C1/C=C/3\C(=O)NC(=O)S3
Procedure, shortened: as §1

[7] = compound: C1=CC=C(C=C1)C2=NC(=C(N2)C3=CC=NC=C3)C4=CC(=C(C=C4)Cl)O
Procedure, shortened: as §1

[8] = compound: C1=CC=C2C(=C1)C3=NNC4=CC=CC(=C43)C2=O
Procedure, shortened: as §1

[9] = compound: C1CCN(C1)C(=O)NC2=CC=CC(=C2)NC3=NC=C(C(=N3)NCCC4=CN=CN4)Br
Procedure, shortened: as §1

[10] = compound: C1CN(CCC1(CC2=CC=C(C=C2)Cl)N)C3=NC=NC4=C3C=CN4
Procedure, shortened: as §1

[11] = compound: C1COCCN1CCN2C3=CC=CC=C3N=C2NC(=O)C4=CC(=CC=C4)[N+](=O)[O-] [IRAK-1-4 Inhibitor I]
Procedure, shortened: as §1

[12] = compound: C=CC(=O)N1CCC[C@@H](n2nc(-c3ccc(Oc4ccccc4)cc3)c3c(N)ncnc32)C1 [ibrutinib]
Procedure, shortened: as §1

[13] = compound: CC(=O)c1cnc2ccc(-c3cc(Cl)c(O)c(Cl)c3)nc2c1N[C@H]1CC[C@H](CN(C)C)CC1
Procedure, shortened: as §1

[14] = compound: CC(C)(C)Cn1c(N)nc2ccc(-c3[nH]c(C(C)(C)C)nc3-c3ccc(F)cc3)nc21 [ralimetinib]
Procedure, shortened: as §1

[15] = compound: CC(C)(O)CC(=O)NCCn1ccc2ncnc(Nc3ccc(Oc4cccc(C(F)(F)F)c4)c(Cl)c3)c21
Procedure, shortened: as §1

[16] = compound: CC(C)C1=C2N=C(C=C(N2N=C1)NCC3=CC=CC=C3)NCCCCCCN
Procedure, shortened: as §1

[17] = compound: CC(C)C[C@@H](C=O)NC(=O)[C@H](CC(C)C)NC(=O)[C@H](CC(C)C)NC(=O)OCc1ccccc1
Procedure, shortened: as §1

[18] = compound: CC(C)N(C[C@H]1O[C@@H](n2cnc3c(N)ncnc32)[C@H](O)[C@@H]1O)[C@H]1C[C@@H](CCc2nc3cc(C(C)(C)C)ccc3[nH]2)C1 [pinometostat]
Procedure, shortened: as §1

[19] = compound: CC1=C(C(CC(=O)N1)C2=CC=C(C=C2)C(F)(F)F)C(=O)NC3=C(C=C4C(=C3)C=NN4)F
Procedure, shortened: as §1

[20] = compound: CC1=C(C2=C(C=C1)C(=O)C3=CC=CC=C3N2CCCN)C
Procedure, shortened: as §1

Chain of UniProt P51148 (P51148 whole entry, looked up): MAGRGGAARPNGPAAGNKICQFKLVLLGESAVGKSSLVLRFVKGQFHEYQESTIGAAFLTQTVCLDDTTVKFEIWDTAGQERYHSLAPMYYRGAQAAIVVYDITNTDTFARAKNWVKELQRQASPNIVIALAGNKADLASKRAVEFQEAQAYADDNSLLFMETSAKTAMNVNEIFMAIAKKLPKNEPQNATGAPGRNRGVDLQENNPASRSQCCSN
Chain of UniProt P49792 (P49792 whole entry, looked up): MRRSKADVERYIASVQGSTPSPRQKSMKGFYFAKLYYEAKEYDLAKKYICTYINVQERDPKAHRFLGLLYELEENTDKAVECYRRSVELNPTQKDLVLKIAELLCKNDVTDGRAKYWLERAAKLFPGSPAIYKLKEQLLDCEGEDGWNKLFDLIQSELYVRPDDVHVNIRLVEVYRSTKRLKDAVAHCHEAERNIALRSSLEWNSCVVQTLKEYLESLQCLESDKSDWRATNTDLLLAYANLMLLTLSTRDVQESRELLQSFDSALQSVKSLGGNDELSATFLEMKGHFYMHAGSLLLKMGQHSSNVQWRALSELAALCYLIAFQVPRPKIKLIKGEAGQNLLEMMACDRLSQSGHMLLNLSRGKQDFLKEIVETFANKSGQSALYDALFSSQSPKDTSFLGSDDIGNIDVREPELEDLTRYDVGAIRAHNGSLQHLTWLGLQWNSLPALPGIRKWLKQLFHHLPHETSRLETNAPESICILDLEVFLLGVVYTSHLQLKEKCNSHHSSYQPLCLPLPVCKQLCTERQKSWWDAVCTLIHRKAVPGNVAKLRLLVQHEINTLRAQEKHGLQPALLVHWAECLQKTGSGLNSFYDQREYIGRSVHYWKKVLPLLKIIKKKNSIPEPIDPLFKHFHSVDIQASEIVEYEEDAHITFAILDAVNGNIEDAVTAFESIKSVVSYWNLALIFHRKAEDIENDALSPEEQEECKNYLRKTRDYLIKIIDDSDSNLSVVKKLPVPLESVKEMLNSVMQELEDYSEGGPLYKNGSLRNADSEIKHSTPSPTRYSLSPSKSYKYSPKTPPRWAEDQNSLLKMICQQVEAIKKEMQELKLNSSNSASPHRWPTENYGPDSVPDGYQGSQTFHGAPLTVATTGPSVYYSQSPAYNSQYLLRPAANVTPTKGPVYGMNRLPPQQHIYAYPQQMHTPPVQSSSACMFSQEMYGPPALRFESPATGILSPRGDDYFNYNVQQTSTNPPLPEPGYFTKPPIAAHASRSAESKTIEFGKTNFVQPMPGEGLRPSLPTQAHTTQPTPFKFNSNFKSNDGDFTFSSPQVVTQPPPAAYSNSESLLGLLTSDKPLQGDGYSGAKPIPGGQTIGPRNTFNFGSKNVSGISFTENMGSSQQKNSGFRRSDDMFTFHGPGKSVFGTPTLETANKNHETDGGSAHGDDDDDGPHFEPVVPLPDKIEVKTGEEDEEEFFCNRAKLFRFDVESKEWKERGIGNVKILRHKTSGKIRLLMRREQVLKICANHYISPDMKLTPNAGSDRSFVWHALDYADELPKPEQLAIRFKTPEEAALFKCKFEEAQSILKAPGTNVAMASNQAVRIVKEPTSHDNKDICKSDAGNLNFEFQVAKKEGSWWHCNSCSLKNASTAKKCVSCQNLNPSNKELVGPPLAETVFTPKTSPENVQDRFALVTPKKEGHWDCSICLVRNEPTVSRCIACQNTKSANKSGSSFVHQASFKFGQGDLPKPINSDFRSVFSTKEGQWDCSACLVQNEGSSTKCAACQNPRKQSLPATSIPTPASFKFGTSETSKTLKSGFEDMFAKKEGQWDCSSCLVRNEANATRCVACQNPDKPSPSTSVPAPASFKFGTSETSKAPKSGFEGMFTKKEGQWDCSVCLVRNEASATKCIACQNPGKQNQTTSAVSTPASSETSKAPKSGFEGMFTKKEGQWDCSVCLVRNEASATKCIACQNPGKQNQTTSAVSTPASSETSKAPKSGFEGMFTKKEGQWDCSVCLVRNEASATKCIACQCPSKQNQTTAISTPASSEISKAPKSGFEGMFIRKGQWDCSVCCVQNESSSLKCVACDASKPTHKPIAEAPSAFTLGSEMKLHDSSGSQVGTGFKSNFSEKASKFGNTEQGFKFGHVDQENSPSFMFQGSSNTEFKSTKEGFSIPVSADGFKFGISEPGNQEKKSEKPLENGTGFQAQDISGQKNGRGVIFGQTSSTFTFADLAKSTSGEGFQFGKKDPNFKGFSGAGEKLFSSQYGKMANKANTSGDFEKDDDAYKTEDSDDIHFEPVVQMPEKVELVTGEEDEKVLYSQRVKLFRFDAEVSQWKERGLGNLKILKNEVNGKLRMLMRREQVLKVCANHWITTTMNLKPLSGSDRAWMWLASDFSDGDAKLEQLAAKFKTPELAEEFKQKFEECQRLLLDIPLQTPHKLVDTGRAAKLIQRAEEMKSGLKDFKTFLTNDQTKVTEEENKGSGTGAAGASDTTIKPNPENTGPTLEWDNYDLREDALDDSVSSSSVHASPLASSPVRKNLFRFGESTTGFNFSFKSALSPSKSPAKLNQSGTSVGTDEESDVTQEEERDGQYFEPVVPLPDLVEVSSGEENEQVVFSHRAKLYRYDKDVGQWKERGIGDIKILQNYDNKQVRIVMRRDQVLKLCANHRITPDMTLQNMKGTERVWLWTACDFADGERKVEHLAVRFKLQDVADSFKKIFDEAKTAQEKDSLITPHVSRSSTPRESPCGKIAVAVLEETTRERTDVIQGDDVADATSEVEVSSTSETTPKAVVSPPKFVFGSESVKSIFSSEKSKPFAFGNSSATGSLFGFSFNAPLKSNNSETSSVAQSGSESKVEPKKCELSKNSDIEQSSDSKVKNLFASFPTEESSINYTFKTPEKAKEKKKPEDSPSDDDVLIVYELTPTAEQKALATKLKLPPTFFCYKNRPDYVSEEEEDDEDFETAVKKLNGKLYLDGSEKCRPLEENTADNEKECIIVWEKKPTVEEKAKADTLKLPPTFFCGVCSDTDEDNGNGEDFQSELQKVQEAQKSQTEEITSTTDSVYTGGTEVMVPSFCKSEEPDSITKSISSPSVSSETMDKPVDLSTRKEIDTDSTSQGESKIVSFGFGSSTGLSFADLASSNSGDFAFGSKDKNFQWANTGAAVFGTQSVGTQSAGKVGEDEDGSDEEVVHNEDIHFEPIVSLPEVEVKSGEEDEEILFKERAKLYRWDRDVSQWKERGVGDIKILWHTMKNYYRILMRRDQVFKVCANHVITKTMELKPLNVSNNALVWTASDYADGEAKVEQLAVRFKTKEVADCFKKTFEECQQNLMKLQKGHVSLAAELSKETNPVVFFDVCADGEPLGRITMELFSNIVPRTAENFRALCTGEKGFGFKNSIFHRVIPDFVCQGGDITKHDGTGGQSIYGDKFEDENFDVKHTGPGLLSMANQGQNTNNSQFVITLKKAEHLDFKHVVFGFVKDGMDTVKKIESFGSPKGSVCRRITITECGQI
Chain of UniProt P46063 (P46063 whole entry, looked up): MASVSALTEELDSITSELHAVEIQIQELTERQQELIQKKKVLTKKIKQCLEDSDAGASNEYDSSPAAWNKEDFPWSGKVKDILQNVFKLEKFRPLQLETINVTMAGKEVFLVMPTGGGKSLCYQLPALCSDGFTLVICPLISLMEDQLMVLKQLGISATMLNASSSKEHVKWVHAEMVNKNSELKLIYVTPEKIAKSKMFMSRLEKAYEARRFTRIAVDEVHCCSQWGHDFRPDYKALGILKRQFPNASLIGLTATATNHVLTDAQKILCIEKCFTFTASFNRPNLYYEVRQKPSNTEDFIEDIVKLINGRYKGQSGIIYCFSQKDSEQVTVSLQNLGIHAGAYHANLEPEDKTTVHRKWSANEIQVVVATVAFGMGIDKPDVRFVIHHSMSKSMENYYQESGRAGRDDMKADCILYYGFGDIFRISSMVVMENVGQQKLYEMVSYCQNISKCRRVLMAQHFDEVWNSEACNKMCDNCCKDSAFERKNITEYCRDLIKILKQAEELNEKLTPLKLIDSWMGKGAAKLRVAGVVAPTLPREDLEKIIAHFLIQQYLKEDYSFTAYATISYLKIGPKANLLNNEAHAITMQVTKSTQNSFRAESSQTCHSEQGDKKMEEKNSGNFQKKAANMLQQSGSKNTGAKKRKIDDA
Chain of UniProt Q9NRX5 (Q9NRX5 whole entry, looked up): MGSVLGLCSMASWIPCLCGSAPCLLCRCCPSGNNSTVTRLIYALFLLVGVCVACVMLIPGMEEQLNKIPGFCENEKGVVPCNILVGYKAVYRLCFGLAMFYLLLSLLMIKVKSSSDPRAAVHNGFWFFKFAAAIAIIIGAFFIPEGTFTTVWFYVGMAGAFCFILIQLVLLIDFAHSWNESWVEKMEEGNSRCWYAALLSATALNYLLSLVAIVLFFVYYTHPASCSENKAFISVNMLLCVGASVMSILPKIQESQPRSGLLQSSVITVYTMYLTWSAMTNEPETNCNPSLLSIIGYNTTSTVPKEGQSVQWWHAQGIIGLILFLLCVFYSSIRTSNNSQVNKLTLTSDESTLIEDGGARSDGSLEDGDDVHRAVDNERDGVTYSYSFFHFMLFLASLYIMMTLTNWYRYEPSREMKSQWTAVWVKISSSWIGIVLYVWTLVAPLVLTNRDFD
Chain of UniProt Q96DX4 (Q96DX4 whole entry, looked up): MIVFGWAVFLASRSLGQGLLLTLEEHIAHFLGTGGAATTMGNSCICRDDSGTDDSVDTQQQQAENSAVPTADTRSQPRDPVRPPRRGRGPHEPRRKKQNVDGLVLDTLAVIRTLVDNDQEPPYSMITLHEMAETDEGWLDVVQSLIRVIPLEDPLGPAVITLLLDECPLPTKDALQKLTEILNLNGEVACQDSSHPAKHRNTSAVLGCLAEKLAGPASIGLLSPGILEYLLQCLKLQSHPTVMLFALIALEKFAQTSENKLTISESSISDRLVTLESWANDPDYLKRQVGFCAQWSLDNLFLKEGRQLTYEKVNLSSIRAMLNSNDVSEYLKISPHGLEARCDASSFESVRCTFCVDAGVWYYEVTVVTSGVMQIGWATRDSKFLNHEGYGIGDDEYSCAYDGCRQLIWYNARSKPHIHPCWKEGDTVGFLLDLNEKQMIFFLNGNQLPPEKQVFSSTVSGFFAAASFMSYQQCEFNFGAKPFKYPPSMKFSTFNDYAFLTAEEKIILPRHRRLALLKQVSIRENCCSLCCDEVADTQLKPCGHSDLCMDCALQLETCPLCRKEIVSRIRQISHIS

Row | Target | log2 fold change [1] | log2 fold change [2] | log2 fold change [3] | log2 fold change [4] | log2 fold change [5] | log2 fold change [6] | log2 fold change [7] | log2 fold change [8] | log2 fold change [9] | log2 fold change [10] | log2 fold change [11] | log2 fold change [12] | log2 fold change [13] | log2 fold change [14] | log2 fold change [15] | log2 fold change [16] | log2 fold change [17] | log2 fold change [18] | log2 fold change [19] | log2 fold change [20]
1 | RPTOR (UniProt Q8N122) | -0.034 | 0.075 | 0.036 | -0.037 | 0.039 | 0.003 | -0.038 | -0.031 | -0.042 | -0.027 | 0 | 0.051 | -0.145 | -0.022 | -0.129 | -0.187 | -0.011 | -0.012 | -0.03 | 0.009
2 | RAB5C isoform 2 (UniProt P51148) | 0 | 0.042 | 0.066 | 0.015 | -0.083 | 0.014 | 0.012 | 0.015 | -0.003 | 0.043 | 0.015 | 0.017 | 0.039 | 0.027 | -0.012 | 0.064 | -0.042 | -0.028 | 0.028 | -0.032
3 | RAB3IL1 (UniProt Q8TBN0) | -0.007 | -0.007 | 0.057 | 0.005 | 0.019 | 0.019 | -0.02 | -0.039 | -0.004 | -0.013 | 0.018 | -0.009 | 0.018 | 0.064 | -0.036 | -0.014 | 0.057 | -0.029 | -0.004 | 0.037
4 | RPS25 (UniProt P62851) | -0.083 | -0.071 | -0.276 | 0.077 | -0.075 | -0.091 | -0.067 | 0.033 | 0.061 | -0.141 | -0.08 | 0.01 | 0.069 | 0.073 | 0.033 | -0.028 | 0.054 | 0.184 | 0.006 | -0.533 (active)
5 | RBM33 (UniProt Q96EV2) | 0.017 | 0.04 | -0.022 | -0.011 | 0 | 0.01 | 0.001 | -0.114 | 0.034 | 0.038 | -0.058 | 0.024 | -0.063 | 0.014 | 0.046 | -0.018 | -0.01 | -0.01 | 0.001 | -0.282 (active)
6 | SCAMP2 (UniProt H3BUB6) | 0.182 | -0.331 | -0.143 | 0.039 | 0.372 | -0.163 | -0.281 | -0.143 | 0.218 | -0.003 | 0.078 | 0.103 | -0.171 | -0.278 | 0.102 | -0.055 | 0.192 | 0.053 | 0.111 | 0.059
7 | SLBP (UniProt Q14493) | 0.006 | 0.03 | -0.058 | 0.019 | -0.111 | 0.035 | 0.005 | 0.008 | 0.008 | -0.039 | -0.123 | -0.162 | -0.38 (active) | -0.068 | -0.09 | -0.206 | 0.162 | -0.034 | 0.098 | -0.126
8 | SERINC1 (UniProt Q9NRX5) | -0.034 | -0.023 | -0.006 | 0.096 | -0.026 | 0.085 | 0.018 | 0.149 | 0.115 | -0.031 | 0 | 0.023 | 0 | -0.106 | -0.235 | -0.568 (active) | 0.095 | -0.022 | 0.038 | 0
9 | RANBP2 (UniProt P49792) | -0.107 | 0.007 | 0.062 | 0.081 | 0.082 | 0.003 | -0.007 | -0.028 | 0.005 | 0 | 0.024 | 0.035 | 0.081 | 0.022 | -0.043 | -0.136 | 0.024 | -0.017 | 0.169 | 0.076
10 | RECQL (UniProt P46063) | -0.019 | 0.072 | 0.066 | -0.005 | 0.046 | 0.004 | -0.004 | -0.003 | -0.062 | 0.01 | 0.013 | 0.002 | -0.023 | -0.024 | -0.039 | -0.033 | -0.02 | -0.013 | -0.031 | 0.266 (active)
11 | SCAF11 (UniProt Q99590) | -0.074 | -0.09 | -0.16 | 0.03 | -0.134 | -0.076 | -0.014 | -0.068 | 0.125 | -0.035 | 0.076 | 0.099 | 0.714 (active) | 0.166 | -0.084 | 0.134 | 0.213 | 0.157 | -0.036 | 0.112
12 | RSPRY1 (UniProt Q96DX4) | 0.028 | 0.079 | 0.016 | 0.041 | 0.017 | -0.042 | -0.006 | -0.026 | -0.014 | 0.033 | 0.018 | 0.027 | 0.02 | -0.019 | -0.036 | 0 | 0.079 | -0.048 | 0.033 | -0.066
13 | REL (UniProt Q04864) | 0.076 | -0.013 | -0.007 | 0.003 | 0.024 | -0.037 | -0.029 | -0.013 | -0.082 | 0.01 | -0.046 | -0.095 | -0.017 | 0.037 | -0.093 | -0.074 | 0.062 | 0.089 | -0.039 | 0.005
14 | RAB33B (UniProt Q9H082) | 0.059 | 0.031 | 0.028 | -0.029 | -0.08 | -0.012 | -0.079 | 0.025 | -0.016 | 0.118 | 0.072 | 0.016 | -0.019 | -0.092 | 0.027 | 0.113 | 0.112 | -0.015 | -0.011 | -0.002
15 | RPS2 (UniProt P15880) | -0.199 | -0.138 | -0.323 | 0.047 | -0.1 | -0.039 | -0.064 | -0.041 | 0.086 | -0.162 | -0.101 | 0.042 | 0.085 | 0.055 | 0.019 | -0.004 | 0.061 | 0.222 | 0.032 | -0.682 (active)
16 | RPS18 (UniProt P62269) | -0.126 | -0.088 | -0.211 | 0.039 | -0.037 | -0.089 | -0.024 | 0 | 0.097 | -0.144 | -0.099 | 0.053 | 0.052 | 0.055 | 0.06 | -0.043 | 0.054 | 0.149 | 0.063 | -0.531 (active)
